Screens (PubChem)
An excerpt weighted towards active compounds, which were near 1.6% of everything screened.
SUMO HTRF inh: inhibitors of human SUMOylation (UBC9) | P63279 | HTRF SUMOylation assay, SAE1/SAE2 + UBC9, in vitro | inhibition, % at 35 µM | hit rate 0.36% among 290,000; in the data active means inhibition above about 50%, passing the limit was not always enough
Target sequence (P63279 whole entry, looked up): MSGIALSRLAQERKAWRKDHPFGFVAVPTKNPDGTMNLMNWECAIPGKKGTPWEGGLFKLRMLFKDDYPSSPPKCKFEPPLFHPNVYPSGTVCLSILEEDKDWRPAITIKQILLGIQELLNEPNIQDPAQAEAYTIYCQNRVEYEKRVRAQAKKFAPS
NSD2 HMT inh: inhibitors of human histone methyltransferase NSD2; O96028; NSD2 peptide methylation, AlphaScreen, 120 min; hit rate 0.54% among 310,000; inhibition, % at 12.5 µM; in the data active means inhibition above about 50%
CASP6 VEID inh: caspase-6 (human) enzyme inhibition. P55212. purified caspase-6, Z-VEID-R110 cleavage fluorescence. inhibition, % at 12.5 µM. hit rate 0.53% among 350,000;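 active means mean inhibition across replicates at least about 35%, with every replicate also reaching that limit, limit read from the data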;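 further: 0% = median of neutral control wells and 100% = no fluorescence left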
Target sequence (P55212 24-179 limits assumed): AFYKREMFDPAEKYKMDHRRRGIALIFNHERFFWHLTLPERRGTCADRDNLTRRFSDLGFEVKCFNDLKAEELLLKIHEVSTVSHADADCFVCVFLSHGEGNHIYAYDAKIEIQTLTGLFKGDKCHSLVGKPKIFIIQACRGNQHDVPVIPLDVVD
Target sequence (P55212 194-293 limits assumed): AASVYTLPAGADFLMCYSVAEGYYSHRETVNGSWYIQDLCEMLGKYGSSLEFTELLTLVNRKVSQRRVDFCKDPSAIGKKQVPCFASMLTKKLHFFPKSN
SIRT5 block: sirtuin-5 (human) deacylase inhibition; Purified SirT5, succinyl-peptide AMC, trypsin-coupled fluorescence; inhibition, % at 15 µM; hit rate 1.1% among 330,000; in the data active means inhibition above about 15%
Active calls of the source: *; . = not tested or not shown; ! = not active in a repeat.

SMILES	SUMO HTRF inh	NSD2 HMT inh	CASP6 VEID inh	SIRT5 block
O=C(NCc1ccc2c(c1)OCO2)C(=O)NCC1OCCN1S(=O)(=O)c1ccc(Br)cc1 (stereo unspecified)	-3	0	0	2
C[C@@H]1CCCCO[C@@H](CN(C)Cc2ccc3c(c2)OCO3)[C@H](C)CN([C@@H](C)CO)C(=O)c2cc(NS(=O)(=O)c3ccc(Cl)cc3)ccc2O1	.	.	-2	7
Cc1cc(-c2csc(NC(=O)c3ccc(=O)[nH]c3)n2)c(C)n1Cc1ccco1	93*	10	18	1
COC(=O)CN1C(=O)COc2ccc(S(=O)(=O)N3CCCCC3)cc21	.	-3	52*	.
CCOC(=O)C1=NOC(COc2ccccc2C=O)C1 (stereo unspecified)	0	2	-4	23*
COCCN(C[C@@H]1[C@@H](c2ccccc2)[C@H](CO)N1C(C)=O)C(=O)c1cccnc1	.	.	-5	16*
Cc1ccc(S(=O)(=O)Nc2ccc(O)c(Sc3ncn[nH]3)c2)cc1	11	1	2	-1
C[C@H](CO)N1C[C@H](C)[C@@H](CN(C)C(=O)NC2CCCCC2)OCCCC[C@H](C)Oc2ccc(NS(=O)(=O)c3ccc(F)cc3)cc2C1=O	.	.	1	3
O=C1CCn2c1c(O)c1ccccc1c2=O	.	26	95*	-1
O=C(NC[C@H]1CC[C@@H]2[C@@H](CN2S(=O)(=O)c2ccccc2[N+](=O)[O-])O1)Nc1ccccc1	.	.	2	1
CCOc1c(Br)cc(Br)cc1/C=C1\SC(N)=NC1=O	18	1	2	15*
O=C(Oc1ccc(Nc2ncnc3ccccc23)cc1)c1cccnc1	1	1	38*	3
Cc1ccc2nc(N(CCCN(C)C)C(=O)c3ccco3)sc2c1	3	6	-8	-4
CC(C)(C)N(Cc1ccccc1)C(=O)COC(=O)c1ccc([N+](=O)[O-])o1	.	15	45*	-2
Cc1noc(C)c1S(=O)(=O)N(C)C[C@H]1OCCCC[C@@H](C)Oc2ccc(NC(=O)Nc3cccc4ccccc34)cc2C(=O)N([C@@H](C)CO)C[C@H]1C	.	.	1	7
O=C(Nc1ccc(Cl)c(Cl)c1)Nn1cnnc1	67*	-4	0	3
CS(=O)(=O)Nc1ccc2c(c1)[C@H]1C[C@H](CC(=O)NCc3ccccc3)O[C@H](CO)[C@H]1O2	.	.	0	16*
Cc1cc(-c2ccc(Br)cc2)n[nH]1	11	3	2	16*
C[C@@H](O)C#Cc1ccc2c(c1)O[C@@H](CN(C)C(=O)C1CC1)[C@@H](C)CN([C@@H](C)CO)S2(=O)=O	.	.	1	1
COc1ccccc1NC(=O)COC(=O)c1cc2c(s1)CCC2	.	-4	64*	-1
CC(=Cc1ccccc1)C=C1SC(=S)N(CCCC(=O)Nc2ccc(C(=O)O)cc2)C1=O	.	.	41*	27*
COc1cc(/C=C(\C(=O)O)c2ccc(S(=O)(=O)N3CCCCC3)s2)ccc1OC(F)F	.	0	.	.
COc1cccc(NC(=O)N[C@@H]2CC[C@@H](CC(=O)N3CCN(C)CC3)O[C@H]2CO)c1	.	.	2	5
O=C(O)/C(=C\c1ccco1)NC(=O)c1cccc2ccccc12	-20	-4	41*	5
CO[C@H]1CN(C)C(=O)c2ccc(NC(C)=O)cc2OC[C@H](C)N(C(=O)CN2CCOCC2)C[C@@H]1C	.	.	0	0
SMILES	SUMO HTRF inh	NSD2 HMT inh	CASP6 VEID inh	SIRT5 block
C[C@H]1CN([C@@H](C)CO)S(=O)(=O)c2ccc(C#CC3(O)CCCC3)cc2O[C@@H]1CN(C)C(=O)c1ccncc1	.	.	2	3
CCNC(=O)[C@@H]1[C@@H](CO)[C@@H]2Cn3c(ccc(-c4ccccc4F)c3=O)[C@@H]2N1C	.	.	-1	-3
C[C@H]1CN([C@@H](C)CO)C(=O)c2cc(-c3cccnc3)cnc2O[C@@H]1CN(C)C(=O)Nc1ccc2c(c1)OCO2	.	.	-2	0
CC=Cc1ccc2n(c1=O)C[C@@H]1[C@@H](CO)[C@H](C(=O)NC3CCCC3)N(CCC)[C@H]21 (mixture of isomers)	.	.	1	15*
N#C[C@H]1[C@H](c2ccccc2C2=CCCC2)[C@@H](CO)N1C(=O)CN1CCOCC1	.	.	1	-2
C[C@H](CO)N1C[C@H](C)[C@H](CN(C)CC2CC2)Oc2ncc(C#CC3(O)CCCC3)cc2C1=O	.	.	0	18*
CC(C)C#Cc1cnc2c(c1)C(=O)N([C@H](C)CO)C[C@H](C)[C@H](CN(C)C(=O)Nc1ccccc1F)O2	.	.	2	-3
COc1cc(-c2noc(C)c2/C=C/c2ccc(C(=O)O)cc2)cc(OC)c1OC	-2	.	35*	7
COC1=C(Nc2ccccc2OC)C(=O)c2ccccc2C1=O	63	74*	1	-1
C[C@@H]1CN([C@@H](C)CO)C(=O)Cc2cc(NS(=O)(=O)c3cn(C)cn3)ccc2O[C@H]1CN(C)Cc1ccc(Cl)c(Cl)c1	.	.	1	8
CCCC#Cc1ccc2c(c1)O[C@H](CN(C)Cc1cncnc1)[C@@H](C)CN([C@@H](C)CO)S2(=O)=O	.	.	-1	4
O=C(O)C1CCC(Cn2c(SCc3cc(=O)n4cc(Br)ccc4n3)nc3ccsc3c2=O)CC1 (stereo unspecified)	4	4	5	17*
C[C@H](CO)N1C[C@H](C)[C@H](CN(C)S(C)(=O)=O)Oc2ccc(NC(=O)C3CCCCC3)cc2C1=O	.	.	1	-1
C[C@@H]1CN([C@@H](C)CO)C(=O)Cc2cc(NC(=O)Nc3cccc4ccccc34)ccc2O[C@@H]1CN(C)Cc1ccc2c(c1)OCO2	.	.	-2	-1
Cc1ccc(S(=O)(=O)Nc2ccc3c(c2)C(=O)N([C@H](C)CO)C[C@@H](C)[C@H](CN(C)Cc2ccc(Cl)c(Cl)c2)O3)cc1	.	.	-3	1
CCC(=O)N1CC(=O)N2[C@@H](CO)[C@H](c3ccc(-c4ccc(C(=O)N(C)C)cc4)cc3)[C@@H]2C1	.	.	.	-2
O=C(CCC1CCCN(Cc2cccc3c2OCO3)C1)NCc1ccc(F)c(F)c1 (stereo unspecified)	-6	3	6	38*
Cc1ccc(S(=O)(=O)Nc2c(Cl)c(Cl)c(O)c3ccccc23)cc1	92*	.	.	.
CCOC(=O)C1Nc2ccc(C(=O)O)cc2C2C=CCC12 (stereo unspecified)	25	100*	23	14
O=C(O)c1ccc(NC(=O)c2cccc(C(=O)Nc3ccc(C(=O)O)cc3)c2)cc1	12	-1	3	33*
